PubChem BioAssay AID686979 (National Center for Advancing Translational Sciences (NCATS), 2013)
Values joined by “and” are separate entries in the source; they are usually repeats but may differ in a detail not shown here. Equal entries are not always repeated. Screen size: about 420,000 compounds; about 50,000 (12%) were called active. Roughly 26% stayed inconclusive and do not appear here. The list comes from a sample in which actives are over-represented; it also holds similar structures and randomly drawn compounds. Values without a mark were called inactive. The call rests on the fitted dose curve; in most records, active means well fitted inhibition curve with a large enough effect; inconclusive means small, poorly fitted or top-dose-only effect; inactive means flat fitted curve, though single readings scatter.
On the % scale 0 is the no-effect control and ±100 the full control effect; potency means the concentration at half of the fitted maximal effect.

Test: qHTS for Inhibitors of human tyrosyl-DNA phosphodiesterase 1 (TDP1): qHTS in cells in presence of CPT; further: nearly all actives have a fitted effect of over 55% in size
Conditions: chicken DT40 Tdp1-/-;hTDP1 cells + 20 nM CPT, ATP luminescence, 48 h; series mostly up to 46.2 µM; activity change, negative = growth inhibition: at the top concentration
Outline: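 Chicken DT40 Tdp1-/- cells complemented with human TDP1, 400 cells/well, exposed to compounds plus 20 nM camptothecin for at least 48 h at 37 C; viability read as ATP content by CellTiter-Glo luminescence.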
For COc1ccc(CCNC(=S)N2CCN(S(=O)(=O)c3ccc(F)cc3)CC2)cc1, the “activity change, negative = growth inhibition” value was 2.76%. For Fc1ccc(COc2cccc(-c3n[nH]c(=S)o3)c2)cc1, the Potency was “inactive”. With CCc1ccc(CNC(=O)C2CCCN(c3nc4ccccc4o3)C2)cc1 (configuration not stated) the “activity change, negative = growth inhibition” value was -19.6%. With Cn1c(CC(=O)Nc2ccc(F)cc2)nnc1SCC(=O)NC1CCCCC1 the “activity change, negative = growth inhibition” value was 2.42%. For COc1ccc(/C=C/c2c(-c3cccc(C)c3)oc3ccc(-c4ccc5c(c4)OCO5)cc23)cc1, the “activity change, negative = growth inhibition” value was -16.4%. In the case of CS(=O)(=O)N(Cc1nc2sc3c(c2c(=O)[nH]1)CCCC3)C1CCCCC1, the Potency is reported as 20.6 µM (active). With COC(=O)c1ccc(N2CCOCC2)c(NC(=O)c2ccc(Br)o2)c1 the “activity change, negative = growth inhibition” value was 0.879%. With CC(C)C[C@H](NC(=O)C1CC(=O)N(c2ccc3c(c2)OCCO3)C1)C(=O)NC1CCCC1 (some centres not stated) the “activity change, negative = growth inhibition” value was -1.7%. For CCCn1c(=N)n(CC(=O)c2ccc(Cl)c(Cl)c2)c2ccccc21, the Potency was 10.3 µM (active). For NC1=NC(c2cc(F)cc(F)c2)n2c(nc3ccccc32)N1 (configuration not stated), the “activity change, negative = growth inhibition” value was 3.45%. With COc1ccccc1-c1nn(Cc2ccccc2)cc1C(=O)N1CCN(c2ncccn2)CC1 the Potency was 25.9 µM (active). With Cc1ccccc1Nc1nn2c(=O)c3ccc(C(=O)NCCc4ccc(Cl)cc4)cc3nc2s1 the Potency was 5.8 µM (active). For Cn1c(=O)c(=O)n(C)c2cc(S(=O)(=O)NCCN3CCN(c4ccccc4F)CC3)ccc21, the “activity change, negative = growth inhibition” value was 0.149%. With Nc1cc(=O)n(Cc2ccccc2)c(=O)n1Cc1ccccc1 the “activity change, negative = growth inhibition” value was -10.3%. For CCOC(=O)C1C(c2ccc(OC)c(OC)c2)c2c([nH][nH]c2=O)CC1(C)O (configuration not stated), the “activity change, negative = growth inhibition” value was -6.37%. With Cc1cc(C)n(CCNCc2c(C(=O)N3C[C@@H](C)O[C@@H](C)C3)nc3ccc(Cl)cn23)n1 the “activity change, negative = growth inhibition” value was 7.87%. In the case of COc1cccc(OC)c1C(=O)NC(=S)Nc1ccc(N2CCOCC2)c(Cl)c1, the “activity change, negative = growth inhibition” value is reported as -25.4%. For COc1ccc(CNC(=O)CCn2cccc2)cc1, the “activity change, negative = growth inhibition” value was -2.52%. In the case of COC(=O)C(C)Oc1ccc2c(-c3cccc([N+](=O)[O-])c3)cc(=O)oc2c1 (configuration not stated), the “activity change, negative = growth inhibition” value is reported as -14.6%. In the case of Cc1nnc(NC(=O)c2ccc3nccnc3c2)s1, the “activity change, negative = growth inhibition” value is reported as -17.6%. In the case of COc1cc(/C=N\NC(=O)CNC(=O)c2cccc([N+](=O)[O-])c2)ccc1O, the “activity change, negative = growth inhibition” value is reported as -1.83%. In the case of O=C(O)c1cccc(N=NN2CCCCCC2)c1, the “activity change, negative = growth inhibition” value is reported as 6.37%. With COCc1cc(C)n(CC(=O)NCC2CCCO2)c(=O)c1C#N (configuration not stated) the “activity change, negative = growth inhibition” value was -0.925%. For CCS(=O)(=O)Nc1ccc(C2=NN(C(C)=O)C(c3cccs3)C2)cc1 (configuration not stated), the Potency was 4.11 µM (active). In the case of O=C(O)Cc1sc(-c2ccccc2)nc1-c1cccs1, the “activity change, negative = growth inhibition” value is reported as -3.68%. For C/C(=N\Nc1ccccc1)c1cccs1, the “activity change, negative = growth inhibition” value was -0.909%. With O=C1C2C3C=CC(C3)C2C(=O)N1c1ccc(S(=O)(=O)Nc2nccs2)cc1 (configuration not stated) the “activity change, negative = growth inhibition” value was -8.65%. In the case of CC[C@]12c3[nH]c4cc(CCC(=O)N(C)C)ccc4c3CCN1C(=O)[C@@H](CC(=O)NCc1ccco1)C[C@@H]2C(=O)N1CCN(C(=O)c2ccco2)CC1, the “activity change, negative = growth inhibition” value is reported as -19%. In the case of CCOC(=O)c1c(C)[nH]c(CCC(=O)NCCCN2CCN(c3cc(C)ccc3C)CC2)c1C, the Potency is reported as 4.61 µM (active). With COc1cccc(C(=O)Oc2cc(C)[nH]c(=O)c2[N+](=O)[O-])c1 the “activity change, negative = growth inhibition” value was 0.282%. For C[n+]1cccc(C(=O)O)c1, the “activity change, negative = growth inhibition” value was -7.01%. For CCCn1nnnc1NCc1ccc(OC)cc1, the “activity change, negative = growth inhibition” value was -2.53%. For COc1ccc2[nH]c3c(=O)n(Cc4ccco4)cnc3c2c1, the “activity change, negative = growth inhibition” value was -2.12%. For CC[C@H](C)C(=O)N[C@H]1CCCN1C(=O)/C=C/c1ccccc1, the “activity change, negative = growth inhibition” value was 8.02%. In the case of COc1ccc(-c2nnc(SCC(=O)Nc3ccccc3C)o2)cc1OC, the “activity change, negative = growth inhibition” value is reported as -12.2%. In the case of CC(C)CN(C(=O)CSc1nncn1C)C1CCS(=O)(=O)C1 (configuration not stated), the “activity change, negative = growth inhibition” value is reported as 4.23%. In the case of CCc1ccccc1NC1c2ccccc2C(=O)N1c1cccnc1 (configuration not stated), the “activity change, negative = growth inhibition” value is reported as -23%. With O=S(=O)(/N=C(/Nc1ccccn1)c1ccccc1)c1ccc(Cl)cc1 the “activity change, negative = growth inhibition” value was 3.49%. For C#Cc1cc(N2CCN(C(=O)c3ccoc3)CC2)n2nc(-c3cccc(Cl)c3)cc2n1, the Potency was 7.31 µM (active). With CC(=O)c1cc(-c2ccccc2)[nH]c1N1CCCC1 the Potency was 16.4 µM (active). For CCCCNC(=O)CSc1nc2n[nH]c(C)c2c(=N)n1-c1cccc(Cl)c1C, the Potency was 16.4 µM (active) and 11.6 µM (active). For CCOc1ccc(NC(=O)CN(C)CC(=O)NC(C)c2ccccc2)cc1OCC (configuration not stated), the “activity change, negative = growth inhibition” value was -9.01%. With Cc1c(C(=O)N2CCCc3ccccc32)oc2ccccc12 the “activity change, negative = growth inhibition” value was -15.4%. In the case of COc1cccc(Cn2c(=O)c(CCc3ccccc3)nc3cnc(N(C)C)nc32)c1, the “activity change, negative = growth inhibition” value is reported as -20.6%. With NC(=O)N1CCCC1C(=O)Nc1ccc(Cl)c(Cl)c1 (configuration not stated) the “activity change, negative = growth inhibition” value was -26.9%. In the case of CCc1nnc(SCc2nc(-c3cccc(C)c3)oc2C)c2cc3sc(C)cc3n12, the “activity change, negative = growth inhibition” value is reported as -6.05%. With O=C(Cc1cccc2ccccc12)NCCC1=CCCCC1 the “activity change, negative = growth inhibition” value was -28.8%. With COc1cccc(-c2ccc(SCC(=O)N3CCN(c4ccccc4)CC3)nn2)c1 the Potency was 16.4 µM (active). With COc1cccc(NC(=O)N2CCCC2C(=O)NC2CCCCC2)c1 (configuration not stated) the “activity change, negative = growth inhibition” value was 6%. For Cn1cc(/C=C/C(=O)N2CCCC(C(=O)c3ccc(C(F)(F)F)cc3)C2)cn1 (configuration not stated), the “activity change, negative = growth inhibition” value was 8.27%. With O=C1Nc2ccc([N+](=O)[O-])cc2C1=Nc1cccc(CO)c1 the Potency was 16.4 µM (active). For CCCCc1cc2c(s1)CCCC/C2=N/O, the “activity change, negative = growth inhibition” value was -6.51%.
